In PubChem BioAssay AID651956 (Broad Institute, 2012):
Potency and affinity values are given separately. Inconclusive results are not listed. The source made the active and inactive calls.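 How the source made its calls: active means in every test run, a fitted half-maximal concentration for signal decrease at or below twice the highest tested concentration; inconclusive means runs disagree, flat 30 to 70% decrease, or poor fit; inactive means the rest.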

test: miR-122 activators in hepatoma reporter cells, dose response, cell-based, Huh7 psiCHECK-miR122, Renilla luciferase, cherry-picked (AID 651956); settings: 48 h; series mostly up to 35 µM;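 further: Renilla luciferase from a miR-122 sensor reporter so lower signal means miR-122 activation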

outcome, inactive:
CCN(C[C@H]1[C@H](c2ccccc2)[C@H](CO)N1C(=O)COC)S(C)(=O)=O
COCC(=O)N1[C@@H](CO)[C@@H]2c3ccccc3N(C(=O)C3CC3)C[C@@H]21
O=C(Nc1ccccc1N1CCN(C(=O)c2ccc(Cl)cc2)CC1)c1cccnc1
COc1cccc(OCc2cc(/C=N/Nc3ccc(C(=O)O)cc3)ccc2OC)c1
C/C=C/c1ccc([C@H]2[C@@H](CO)N(Cc3ccccn3)[C@@H]2CNC(=O)CC)cc1
C/C=C/c1ccc([C@H]2[C@H](CO)N[C@H]2CN(C)S(=O)(=O)c2ccccc2)cc1
CN1C(=O)c2cc(NC(=O)Cc3ccccc3)ccc2OC[C@H]2O[C@@H](CC(=O)NCc3ccc(Cl)cc3)CC[C@@H]21
CN(C)CCCN(C(=O)CCc1ccccc1)c1nc2ccc(Br)cc2s1
COc1cccc(-c2nn(-c3ccccc3)cc2CO)c1
CNC(=O)C[C@@H]1CC[C@@H]2[C@@H](COc3ccc(NC(=O)c4ccccc4OC)cc3C(=O)N2C)O1
COc1ccc(C#Cc2ccc3c(c2)O[C@H](CN(C)C(=O)CN2CCOCC2)[C@@H](C)CN([C@@H](C)CO)S3(=O)=O)cc1
C/C=C/c1ccc([C@H]2[C@H](CO)N(C(C)=O)[C@H]2CN(C)C(=O)c2ccccn2)cc1
CNC(=O)C[C@@H]1CC[C@@H]2[C@@H](COc3ccc(NC(=O)Cc4cccs4)cc3C(=O)N2C)O1
Cc1cc(C)n(C(=O)Cn2nc(C)c(Br)c2C)n1
CC(C)N(C[C@@H]1N[C@@H](CO)[C@@H]1c1ccccc1)S(=O)(=O)c1ccccc1
COc1cc(Cl)cc(/C=N\NC(=O)c2ccc3c(c2)OCO3)c1O
N#Cc1ccc(C(=O)Nc2ccc(N3CCN(C(=O)c4ccco4)CC3)cc2)c(F)c1
CNC(=O)C[C@@H]1CC[C@@H]2[C@@H](COc3ccc(NC(=O)c4ccccc4F)cc3C(=O)N2C)O1
COCC(=O)N(C[C@@H]1N[C@H](CO)[C@H]1c1ccc(C2=CCCC2)cc1)C(C)C
Cc1ccnc(Nc2nc(-c3c(C)nc4sccn34)cs2)c1
O=C(CN1CCN(c2nc(-c3ccccc3)cs2)CC1)Nc1ccc2c(c1)OCO2
CCCNC(=O)N1C[C@@H]2[C@H](c3ccccc31)[C@@H](CO)N2Cc1cc(F)ccc1F
O=C(Nc1nc(-c2cc3ccccc3o2)cs1)c1ccc(S(=O)(=O)N2CCCC2)cc1
CC(C)CC#Cc1ccc2c(c1)O[C@H](CN(C)C(=O)c1cnccn1)[C@H](C)CN([C@H](C)CO)S2(=O)=O
FC(F)(F)c1cnc(N2CCCN(C(=S)Nc3ccccc3)CC2)c(Cl)c1
CC(=O)N1[C@H](CN(C(=O)c2ccc(F)cc2)C(C)C)[C@@H](c2ccccc2)[C@@H]1CO
COCC(=O)NC[C@H]1[C@@H](c2ccc(C3=CCCC3)cc2)[C@@H](CO)N1C(=O)C1CC1
